Here are results for 20 compounds from PubChem BioAssay.

Experiment [1] is described as follows: antimalarial activity against Dd2 strain (AID 2302;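 active = growth inhibition above 50% at the single 2 µM test dose, taken to imply half-maximal potency below 2 µM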;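 note: 0% = DMSO untreated growth and 100% = chloroquine plus artemisinin killed control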). The settings on record: P. falciparum Dd2 in RBCs, LDH growth readout, 72 h; at 2 µM; stronger effect = higher value.
Experiment [2] in a line: HepG2 cytotoxicity, primary screen, cytotoxicity control for P. falciparum antimalarial project, cell-based, ATP luminescence (AID 2303;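 active = inhibition above 50%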;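 note: 0% = DMSO wells and 100% = digitonin-killed cells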). The following applies: HepG2 viability, 24-48 h, at 10 µM, stronger effect = higher value.
Experiment [3] addresses L-lactate dehydrogenase (Plasmodium falciparum (isolate CDC / Honduras)) (UniProt Q27743). The experiment can be described thus: PfLDH activity inhibition – cell lysate, 3D7 strain, counter-screen for P. falciparum growth inhibition project (AID 2304).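 Note: 0% = vehicle and 100% = reference inhibitor.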 The settings on record: P. falciparum 3D7 crude extract, LDH APAD/NBT absorbance; at 2 µM; stronger effect = higher value.
Experiment [4] can be described thus: inhibition of 3D7 malaria parasite growth – strain 3D7 (AID 2306).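 Note: 0% = DMSO wells and 100% = chloroquine plus artemisinin control wells.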 The settings on record: P. falciparum 3D7 erythrocytic growth, LDH absorbance, 72 h; at 2 µM; stronger effect = higher value.
Experiment [5] has as its target Calcium-dependent protein kinase 1 (Plasmodium falciparum (isolate 3D7)) (UniProt P62344). In words: PfCDPK1 kinase inhibitors, biochemical, TCAMS library (AID 1159585; cut-off not given, nearly all actives have IC50 up to about 0.98 µM;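 note: inhibitors leave more ATP so luminescence rises with inhibition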). The settings on record: recombinant PfCDPK1, Kinase-Glo ATP depletion luminescence.
In experiment [6] the target is Plasmodium falciparum protein kinase 6 (PK6, PF3D7_1337100) (UniProt Q8IDW1). The experiment can be described thus: PfPK6 kinase inhibitors, biochemical, TCAMS library (AID 1159586). The settings on record: recombinant PfPK6, Kinase-Glo ATP depletion luminescence. On the technique in general: Kinase-Glo reads ATP consumption through a luciferase reaction.
Plasmodium falciparum protein kinase 6 (PK6, PF3D7_1337100), sequence (Q8IDW1 1-305): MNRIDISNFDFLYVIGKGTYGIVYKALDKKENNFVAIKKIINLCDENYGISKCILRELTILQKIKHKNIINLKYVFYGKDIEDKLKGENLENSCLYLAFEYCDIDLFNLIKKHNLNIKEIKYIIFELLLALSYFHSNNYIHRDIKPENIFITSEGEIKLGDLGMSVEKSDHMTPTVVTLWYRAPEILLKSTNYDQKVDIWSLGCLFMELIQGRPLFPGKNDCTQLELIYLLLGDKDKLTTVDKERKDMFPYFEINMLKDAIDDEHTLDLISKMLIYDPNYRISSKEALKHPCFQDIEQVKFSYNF
Experiment [7] concerns the target Protein kinase 7 (PK7), Plasmodium falciparum 3D7 (PF3D7_0213400) (UniProt Q7YTF7). In words: inhibition of Plasmodium PK7 catalytic activity – biochemical, TCAMS antimalarial set, Kinase-Glo luminescence (AID 1159587). The following applies: recombinant PfPK7, Kinase-Glo ATP depletion luminescence.
The target in experiment [8] is Calcium-dependent protein kinase 4 (Plasmodium falciparum (isolate 3D7)) (UniProt Q8IBS5). In words: PfCDPK4 kinase inhibitors, biochemical, TCAMS library (AID 1159588; cut-off not given, nearly all actives have IC50 up to about 0.91 µM). The settings on record: recombinant PfCDPK4, Kinase-Glo ATP depletion luminescence.
Calcium-dependent protein kinase 4 (Plasmodium falciparum (isolate 3D7)), sequence (Q8IBS5 whole entry, looked up): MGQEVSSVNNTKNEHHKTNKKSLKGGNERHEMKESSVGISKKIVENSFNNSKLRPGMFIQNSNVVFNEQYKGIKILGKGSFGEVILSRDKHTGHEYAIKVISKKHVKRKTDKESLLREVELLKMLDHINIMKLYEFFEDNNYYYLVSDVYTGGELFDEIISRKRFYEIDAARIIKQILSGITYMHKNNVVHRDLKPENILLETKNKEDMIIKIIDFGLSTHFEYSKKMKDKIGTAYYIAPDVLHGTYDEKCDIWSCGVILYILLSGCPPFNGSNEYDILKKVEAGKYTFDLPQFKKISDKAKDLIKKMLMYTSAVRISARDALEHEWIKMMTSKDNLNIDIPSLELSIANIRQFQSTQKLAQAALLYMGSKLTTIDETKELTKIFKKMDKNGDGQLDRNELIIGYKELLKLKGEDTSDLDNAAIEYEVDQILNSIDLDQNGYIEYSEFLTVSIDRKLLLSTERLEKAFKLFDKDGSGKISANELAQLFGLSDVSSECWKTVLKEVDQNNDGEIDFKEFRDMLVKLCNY

Values without a mark were called inactive. For some of these results: Results with a measured potency or affinity are listed apart. The source made the active and inactive calls. Unless noted, the rule behind the calls is not given here.

Calcium-dependent protein kinase 1 (Plasmodium falciparum (isolate 3D7)), sequence (P62344 whole entry, looked up): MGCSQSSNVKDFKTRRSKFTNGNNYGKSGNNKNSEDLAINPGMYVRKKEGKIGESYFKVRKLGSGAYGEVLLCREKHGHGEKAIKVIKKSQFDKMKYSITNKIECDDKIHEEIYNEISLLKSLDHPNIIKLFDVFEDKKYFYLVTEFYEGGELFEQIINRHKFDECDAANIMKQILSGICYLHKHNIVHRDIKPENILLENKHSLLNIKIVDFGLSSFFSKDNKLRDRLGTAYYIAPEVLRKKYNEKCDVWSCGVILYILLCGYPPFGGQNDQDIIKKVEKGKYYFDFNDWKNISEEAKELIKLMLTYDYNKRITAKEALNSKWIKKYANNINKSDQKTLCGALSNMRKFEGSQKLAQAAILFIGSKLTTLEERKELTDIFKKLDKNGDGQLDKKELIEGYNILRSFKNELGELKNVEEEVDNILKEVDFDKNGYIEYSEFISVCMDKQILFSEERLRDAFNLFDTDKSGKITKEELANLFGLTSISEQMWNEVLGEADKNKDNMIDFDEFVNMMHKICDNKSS
L-lactate dehydrogenase (Plasmodium falciparum (isolate CDC / Honduras)), sequence (Q27743 whole entry, looked up): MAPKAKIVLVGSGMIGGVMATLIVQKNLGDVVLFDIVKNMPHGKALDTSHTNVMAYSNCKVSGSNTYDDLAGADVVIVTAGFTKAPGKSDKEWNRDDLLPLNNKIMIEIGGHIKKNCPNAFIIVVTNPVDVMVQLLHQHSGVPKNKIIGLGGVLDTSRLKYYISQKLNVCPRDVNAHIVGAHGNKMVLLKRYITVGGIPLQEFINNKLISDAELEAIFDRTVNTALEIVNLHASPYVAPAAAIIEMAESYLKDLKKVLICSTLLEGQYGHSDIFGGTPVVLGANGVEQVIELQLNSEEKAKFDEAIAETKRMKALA
Protein kinase 7 (PK7), Plasmodium falciparum 3D7 (PF3D7_0213400), sequence (Q7YTF7 1-343): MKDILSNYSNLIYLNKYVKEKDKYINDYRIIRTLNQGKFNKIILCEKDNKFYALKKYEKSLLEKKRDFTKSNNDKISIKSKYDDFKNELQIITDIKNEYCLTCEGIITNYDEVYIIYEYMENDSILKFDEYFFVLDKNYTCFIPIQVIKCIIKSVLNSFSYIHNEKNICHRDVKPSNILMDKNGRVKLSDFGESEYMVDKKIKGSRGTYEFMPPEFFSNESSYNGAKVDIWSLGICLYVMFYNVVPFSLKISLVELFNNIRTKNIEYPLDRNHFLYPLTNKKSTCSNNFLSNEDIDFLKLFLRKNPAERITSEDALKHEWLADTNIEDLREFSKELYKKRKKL

A word on the inhibition: it is the relative decrease from the control value, in per cent. `Cc1nc(-c2cccc(Nc3nccc(NCC(O)c4ccccc4C(F)(F)F)n3)c2)cs1` (stereo not given): the growth inhibition in experiment [1] was 50% (active); in experiment [4] it was 97% (active). Also, the inhibition in experiment [2] was 48%; in experiment [3] it was 5%. Moreover, the outcome in experiment [5], in experiment [6], in experiment [7] and in experiment [8] was inactive.
Take `O=C(NC1CCCCC1)N(Cc1ccc(-c2cccc(CNCc3ccc4c(c3)OCO4)c2)cc1)C1CCN(Cc2ccccc2)CC1`: the growth inhibition in experiment [1] is 72% (active); in experiment [4], 101% (active). Further, the inhibition was 23% in experiment [2] and 4% in experiment [3]. Moreover, the outcome in experiment [5], in experiment [6], in experiment [7] and in experiment [8] was inactive.
As to `Cc1nc(-c2cccc(Nc3nccc(NCC(O)c4ccc(C(F)(F)F)cc4)n3)c2)cs1` (stereo not given), the growth inhibition in experiment [1] is 99% (active); in experiment [4], 100% (active). Also, the figures for the inhibition in experiment [2] and in experiment [3] were 33% and 4%, respectively. Moreover, the outcome in experiment [5], in experiment [6], in experiment [7] and in experiment [8] was inactive.
For `CN(C)CCOc1ccc(-c2cc(-c3ccncc3)c(-c3ccc(Cl)c(O)c3)o2)cc1`, the growth inhibition is 93% (active) in experiment [1] and 99% (active) in experiment [4]. Also, the inhibition in experiment [2] is 0%; in experiment [3] it was -5%. Moreover, the result in experiment [5], in experiment [6], in experiment [7] and in experiment [8] was inactive.
In the case of `CC(C)C1=C[C@H]2C[C@]3(C4OCCO4)[C@@H]4CC[C@@H](C)[C@H]4C[C@@]2(COCc2cccc(C#N)c2)[C@]13C(=O)OC(c1ccccc1)c1ccccc1`, the growth inhibition is 92% (active) in experiment [1] and 88% (active) in experiment [4]. For the same compound, the inhibition in experiment [2] is -5%; in experiment [3], 8%. In addition, the result in experiment [5], in experiment [6], in experiment [7] and in experiment [8] was inactive.
For the compound `CCc1ccc(-n2c(=O)c3cccnc3n2CC(=O)NC2CCCC2)cc1`, the growth inhibition was 27% in experiment [1] and 98% (active) in experiment [4]. The inhibition in experiment [2] is -1%; in experiment [3], -7%. For the same compound, the outcome in experiment [5], in experiment [6], in experiment [7] and in experiment [8] was inactive.
For `CC(C)COc1ccc(Cl)cc1Cc1nc(-c2nc3ccc(CN(C)C)cc3[nH]2)co1`, the growth inhibition was 87% (active) in experiment [1] and 97% (active) in experiment [4]. Besides, the inhibition in experiment [2] is 14%; in experiment [3], 5%. Moreover, the result in experiment [5], in experiment [6], in experiment [7] and in experiment [8] was inactive.
Take `COc1ccc2nc3cc(Cl)ccc3c(Nc3ccc(C(=O)O)cc3)c2c1`: the values for the growth inhibition in experiment [1] and in experiment [4] were 95% (active) and 94% (active), respectively. Besides, the inhibition in experiment [2] was -7%; in experiment [3], 6%. Besides, the result in experiment [5], in experiment [6], in experiment [7] and in experiment [8] was inactive.
For `CCC[C@@H]([C@@H](CC1CCCCC1)C(=O)N[C@@H](CCCCNS(C)(=O)=O)C(=O)Nc1nccs1)N(O)C=O`, the growth inhibition in experiment [1] is 74% (active); in experiment [4], 101% (active). Also, the inhibition was -13% in experiment [2] and -1% in experiment [3]. In addition, the outcome in experiment [5], in experiment [6], in experiment [7] and in experiment [8] was inactive.
For `CC(C)NCc1ccc(OCc2cccc(COc3ccc(CNC(C)C)cc3I)c2)c(I)c1`, the growth inhibition in experiment [1] is 92% (active); in experiment [4] it was 101% (active). Further, the inhibition in experiment [2] was 100% (active); in experiment [3] it was 6%. Further, the outcome in experiment [5], in experiment [6], in experiment [7] and in experiment [8] was inactive.
On to `N#Cc1ccc(C=CC(=O)NC2CCC(CCN3CCc4ccc(-c5cnccn5)cc4CC3)CC2)cc1` (stereo not given), for which the growth inhibition in experiment [1] is 87% (active); in experiment [4] it was 100% (active). Besides, the inhibition in experiment [2] is 37%; in experiment [3] it was -5%. Also, the outcome in experiment [5], in experiment [6], in experiment [7] and in experiment [8] was inactive.
As for `CC(C)[C@H](NC(=O)c1ccc(O)c(-c2ccc(Cl)c(Cl)c2)c1)C(=O)NCCN1CCCC1`, the figures for the growth inhibition in experiment [1] and in experiment [4] were 83% (active) and 98% (active), respectively. In addition, the inhibition in experiment [2] and in experiment [3] was 4% in each case. Further, the outcome in experiment [5], in experiment [6], in experiment [7] and in experiment [8] was inactive.
On to `O=C(NC1CCN(c2ccnc3cc(Cl)ccc23)C1)c1ccc(C(F)(F)F)cc1` (stereo not given), for which the growth inhibition in experiment [1] is 57% (active); in experiment [4] it was 101% (active). Also, the inhibition in experiment [2] is 37%; in experiment [3] it was 4%. Further, the result in experiment [5], in experiment [6], in experiment [7] and in experiment [8] was inactive.
As for `COc1ccc2nccc([C@@H](O)CN3CCC(NCc4nc5c(C#N)cccc5[nH]4)CC3)c2c1`, the growth inhibition in experiment [1] was 9%; in experiment [4], 96% (active). Also, the inhibition in experiment [2] was -3%; in experiment [3], -5%. Besides, the outcome in experiment [5], in experiment [6], in experiment [7] and in experiment [8] was inactive.
`COc1ccc2nccc([C@@H](O)CN3CCC(NCc4ccc5c(c4)sc(=O)n5C)CC3)c2c1`: the growth inhibition in experiment [1] is 72% (active); in experiment [4], 100% (active). The inhibition in experiment [2] was 10%; in experiment [3], -6%. Moreover, the result in experiment [5], in experiment [6], in experiment [7] and in experiment [8] was inactive.
`CN(CCN)Cc1cccc(-c2cccc(-c3nc4ccc(C(F)(F)F)cc4[nH]3)c2)c1`: the figures for the growth inhibition in experiment [1] and in experiment [4] were 98% (active) and 99% (active), respectively. The inhibition in experiment [2] is 22%; in experiment [3], 0%. The outcome in experiment [5], in experiment [6], in experiment [7] and in experiment [8] was inactive.
Turning to `COc1ccc2nccc([C@@H](O)CN3CC[C@H](NCc4nc5c(cc4F)SCC(=O)N5)[C@H](F)C3)c2c1`, the growth inhibition in experiment [1] is 49%; in experiment [4], 95% (active). The inhibition in experiment [2] was 9%; in experiment [3], -4%. The result in experiment [5], in experiment [6], in experiment [7] and in experiment [8] was inactive.
Turning to `C[C@H](Cc1ccc(OCCCCCCOc2ccc(C[C@@H](C)N[C@H](C)c3ccccc3)cc2)cc1)NC[C@H](O)c1cccc(Cl)c1`, the growth inhibition in experiment [1] is 98% (active); in experiment [4] it was 99% (active). Moreover, the inhibition in experiment [2] was 99% (active); in experiment [3] it was -4%. The result in experiment [5], in experiment [6], in experiment [7] and in experiment [8] was inactive.
Regarding `COc1ccc2nccc([C@@H](O)CN3CCC(NC(=O)c4ccc(CN5CCN(c6cccc(C)c6)CC5C)cc4)CC3)c2c1` (stereo not given in full), the growth inhibition is 86% (active) in experiment [1] and 97% (active) in experiment [4]. Moreover, the inhibition is 50% (active) in experiment [2] and 4% in experiment [3]. The outcome in experiment [5], in experiment [6], in experiment [7] and in experiment [8] was inactive.
On to `COc1cc(NCCCCNc2ccc(Cl)c(Cl)c2)nc2ccccc12`, for which the growth inhibition in experiment [1] was 68% (active); in experiment [4], 100% (active). In addition, the inhibition in experiment [2] is 22%; in experiment [3], 2%. Moreover, the result in experiment [5], in experiment [6], in experiment [7] and in experiment [8] was inactive.
